From ChEMBL document CHEMBL4296182, “CO-ADD screening of NIH NCI Diversity Set V”
For part of these data: Entries with a potency or affinity are not part of this list.

Key:
[1] = system: Staphylococcus aureus; experiment: Antibacterial activity against Staphylococcus aureus MRSA ATCC 43300 (CO-ADD:GP_020); MIC in CAMBH media using NBS plates, by Resazurin F(560/590); type: functional; conditions: Concentration 20 uM, ASSAY_TEST Inhibition of Bacterial Growth, detection method Resazurin, Fluorescence (ex560/em590), MEDIA CAMHB, plate type 384well, CORNING #3640, time 18 hr
[2] = system: Acinetobacter baumannii; experiment: Antibacterial activity against Acinetobacter baumannii ATCC 19606 (CO-ADD:GN_034); MIC in CAMBH media using NBS plates, by Resazurin F(560/590); type: functional; conditions: Concentration 20 uM, ASSAY_TEST Inhibition of Bacterial Growth, detection method Resazurin, Fluorescence (ex560/em590), MEDIA CAMHB, plate type 384well, CORNING #3640, time 18 hr
[3] = system: Escherichia coli; experiment: Antibacterial activity against Escherichia coli ATCC 25922 (CO-ADD:GN_001); MIC in CAMBH media using NBS plates, by Resazurin F(560/590); type: functional; conditions: Concentration 20 uM, ASSAY_TEST Inhibition of Bacterial Growth, detection method Resazurin, Fluorescence (ex560/em590), MEDIA CAMHB, plate type 384well, CORNING #3640, time 18 hr
[4] = system: Klebsiella pneumoniae; conditions: Concentration 20 uM; ASSAY_TEST Inhibition of Bacterial Growth; detection method Absorption (OD600); MEDIA CAMHB; plate type 384well; NBS; CORNING #3640; time 18 hr
[5] = system: Candida albicans; conditions: 20 µM
[6] = system: Cryptococcus neoformans; conditions: Concentration 20 uM; ASSAY_TEST Inhibition of Fungal Growth; detection method Resazurin; Absorption (OD600-OD570); plate type 384well; NBS; CORNING #3640

Compound	Inhibition [1] [%]	Inhibition [2] [%]	Inhibition [3] [%]	Inhibition [4] [%]	Inhibition [5] [%]	Inhibition [6] [%]
COC(=O)CC1(C(=O)OC)Nc2cc(Cl)c(Cl)cc2S(=O)(=O)N1O (stereo not given)	8.27	11.98	7.08	10.44	3.58	3.59
CCOC(=O)Nc1c2ccccc2nc2ccccc12	6.28	-11.12	4.72	16.5	2.36	-13.98
CCCn1cnc2c(Sc3c([N+](=O)[O-])ncn3C)nc(N)nc21	-2.1	-3.75	6.82	9.05	1.1	-2.37
Clc1ccccc1/C=C/c1ccnc2ccccc12	12.2	3.17	1.57	12.59	30.4	-3.47
CSc1ncc2ncn(C3OC(CO)C(O)C3O)c2n1 (stereo not given)	5.7	9.73	-9.56	13.33	3.06	-1.46
COc1ccc(C(=S)N2CCN(c3cccc(Cl)c3)CC2)cc1	13.14	2	3.07	17.03	9.51	-10.07
O=c1cc2oc3cc(O)c(O)cc3c(-c3ccccc3O)c-2cc1O	-11.77	-19.46	15.45	16.39	44.4	-6.63
O=C(Nc1cccc([N+](=O)[O-])c1)c1cc2ccccc2cc1O	-1.88	-9.44	23.78	3.58	12.7	-10.5
Nc1n[nH]c(-c2ccccc2)n1	11.8	-13.69	16.83	8.63	-1.64	-8.71
Oc1ccccc1Nc1ccccn1	8.12	-5.24	13.47	16.23	1.04	-3.55
Cc1ccc(NC(=O)NNC(=O)CSC2CCc3ccccc32)c(C)c1 (stereo not given)	19.06	5.57	0.84	5.08	2.67	-10.98
CN(NC(=O)C(=O)NCc1ccco1)C(=O)NC1CCCCC1	1.27	11.61	-11.28	10.63	4.23	3.93
c1ccc(-c2cc3ccccc3[nH]2)cc1 [2-PHENYL-1H-INDOLE]	0.91	-19.68	16.97	15.65	3.85	-3.77
NS(=O)(=O)c1ccc(Cl)cc1[N+](=O)[O-]	-0.55	-3.88	8.03	12.78	3.7	15.75
Cc1cc(N(C)C)ccc1/N=N/c1ccc2ncccc2c1	1.18	-8.44	5.41	5.32	3.26	-12.5
O=C(Nc1ccsn1)c1ccc(Cl)cc1Cl	2.74	-9.67	7.73	13.89	3.31	7.18
CCCCCCC(C)OC(=O)c1ccccc1C(=O)O (stereo not given)	12.97	-3.64	-2.32	24.05	18.6	-16.02
O=C1OCC/C1=C\NCCCCCCCCN/C=C1\CCOC1=O	-2.67	17.83	3.41	9.43	0.08	-12.67
O=[N+]([O-])c1cccnc1Oc1cc(Cl)c(Cl)cc1Cl	13.29	1.57	1.62	4.9	1.25	-4.41
CN(C)CCCn1c2c3ccccc3ccc2c2oc(=O)c3ccccc3c21.Cl	14.28	-7.18	12.65	11.13	0.85	-2.35
Cc1ccc(S(=O)(=O)N2CC=C(N)N2)cc1	16.25	-10.87	9.9	8.77	-1.38	-12.82
O=C(Nc1cccc2c1N(C(=O)c1ccco1)CCC2)c1ccco1	23.38	8.42	4.6	13.8	-1.4	-2.48
O=C(Nc1cccc([N+](=O)[O-])c1)c1cccc(C(=O)Nc2cccc([N+](=O)[O-])c2)c1	-2.9	3.66	1.98	5.84	-0.13	37.96
CN(C)c1ccc(/C=C/c2ccc3ccccc3n2)cc1	-2.51	5.82	5.25	10.87	5.63	-14.32
O=C(O)c1ccccc1-c1ccccc1C(=O)Nc1ccc2c(c1)nc(O)c1ccccc12	7.3	-9.28	10.96	7.34	7.22	-6.01
